Source: PubChem BioAssay (Broad Institute)
DUX4 inh: blocks DUX4-driven transcriptional activation | 293T-iDUX4 ZSCAN4-Gaussia luciferase reporter, 24 h; hits give low values | activity change, negative = inhibition, % (concentration not given with the values) | hit rate 0.8% among 37,000 | AID 1224904;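 active means mean inhibition of at least 10% in the main channel, exceeding the control channel by a set limit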;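 further: 0% = median of neutral control wells and -100% = median of positive control wells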
An asterisk follows results filed as active; ! = not confirmed by another sample. Only a selection was taken, and hits are over-represented in it overall.

SMILES | DUX4 inh
COCC#Cc1ccc([C@H]2[C@@H](CO)N3CCCCN(S(=O)(=O)c4ccc(OC)cc4)C[C@H]23)cc1 | 3
O=C(C[C@H]1CC[C@H]2[C@@H](COC[C@H](O)CN2CC2CCCCC2)O1)NCc1ccc(Cl)cc1 | -4
N#Cc1cccc(-c2ccc3c(c2)[C@H]2[C@H](CCN2Cc2ccncc2)[C@@H](CO)N3)c1 | -47*
O=C(C[C@H]1CC[C@@H]2[C@H](COC[C@@H](O)CN2Cc2cccc(C(F)(F)F)c2)O1)NCc1ccncc1 | 2
O=C(CC1CC1)N1CC2(C1)[C@@H](c1ccccc1)[C@H](CO)N2CC1CCOCC1 | 9
O=S(=O)(c1ccc(F)cc1)N1CCCCN2[C@H](CO)[C@@H](c3ccc(C#CC4CC4)cc3)[C@@H]2C1 | -9
C[C@@H]1CN([C@@H](C)CO)C(=O)CCCn2nncc2CO[C@@H]1CN(C)Cc1ccc(C(=O)O)cc1 | 3
COc1ccc2c3c(n(C)c2c1)[C@H](CO)NCC31CN(Cc2ccc(Cl)cc2)C1 | -48*
O=S(=O)(c1ccc(-c2ccccc2)cc1)N1[C@@H]2CNC[C@H]1C2c1ccc(-c2ccccc2)cc1 (stereo partly specified) | 9
O=C(NC1CCCC1)N1CC2(C1)[C@H](c1ccccc1)[C@@H](CO)N2S(=O)(=O)Cc1ccccc1 | -7
O=C(c1cccc(F)c1)N1CC[C@@H]2[C@H](CO)Nc3ccc(-c4ccccc4F)cc3[C@@H]21 | -32*
CO[C@H]1CN(C)C(=O)c2cc(C#N)ccc2OCC[C@@H]2CC[C@@H](OC)[C@H](CN(C)C(=O)[C@@H]1C)O2 | 1
COc1ccccc1NC(=O)Nc1ccc2c(c1)C(=O)N(C)C[C@@H](OC)[C@@H](C)CN[C@@H](C)CO2 | -1
O=C(C1CCC1)N1CC2(C1)[C@H](c1ccccc1)[C@H](CO)N2Cc1ccccc1F | -7
COc1cc(CN2CC3(CCN(C(=O)NC(C)C)CC3)c3c(n(C)c4cc(OC)ccc34)[C@@H]2CO)cc(OC)c1 | -5
Cc1ccccc1-c1ccc(C2[C@@H]3CN(S(=O)(=O)c4ccccc4)C[C@H]2N3)cc1 (stereo partly specified) | -50*!
C[C@H](CO)N1C[C@H](C)[C@@H](CN(C)C(=O)Nc2ccc(F)cc2)OCc2ccccc2-c2ccccc2C1=O | 17
Cc1cccc(-c2ccc([C@H]3[C@@H](CO)N4CCCCN(Cc5ccncc5)C[C@H]34)cc2)c1 | -7
O=C(NC1CCC1)[C@H]1N[C@H]2c3ccc(-c4cccc(F)c4)c(=O)n3C[C@H]2[C@@H]1CO | -6
O=C(c1ccncc1)N1C[C@H]2[C@@H](c3ccccc31)[C@@H](CO)N2C(=O)CN1CCOCC1 | -3
Cc1cccc(-c2ccc(C3[C@@H]4CNC[C@H]3N4)cc2)c1 (stereo partly specified) | -3
COc1ccc(CN2CC3(CCN(C(=O)c4ccccc4)CC3)c3c([nH]c4cc(OC)ccc34)[C@@H]2CO)cc1 | -2
O=C(C[C@H]1CC[C@H]2NC[C@H](O)COC[C@@H]2O1)Nc1ccccc1 | -4
COc1cccc(CN2[C@@H](CO)[C@@H](c3ccccc3)C23CN(Cc2ccccc2OC)C3)c1 | -38*
CC(=O)N1CC[C@@H]2[C@@H](CO)Nc3ccc(-c4cccc(F)c4)cc3[C@@H]21 | 13
SMILES | DUX4 inh
CCC(=O)N1CCCCN2[C@@H](CO)[C@@H](c3ccc(-c4cccc(C#N)c4)cc3)[C@@H]2C1 | 15
COc1cccc(S(=O)(=O)N2[C@@H]3CNC[C@H]2C3c2ccc(-c3ccccc3F)cc2)c1 (stereo partly specified) | 3
CCCC(=O)N1CC2(CN(S(C)(=O)=O)C2)c2c([nH]c3cc(OC)ccc23)[C@H]1CO | 16
O=C(c1ccc(F)cc1)N1CC[C@@H]2[C@@H](CO)Nc3ccc(C#Cc4ccc(F)cc4)cc3[C@@H]21 | -52*
COc1ccc2c3c([nH]c2c1)[C@H](CO)N(Cc1ccccc1F)CC31CCN(S(C)(=O)=O)CC1 | 10
O=C(c1ccc(F)cc1)N1CC[C@@H]2[C@H](CO)Nc3ccc(C#CC4CC4)cc3[C@@H]21 | 0
O=C(CN1CCOCC1)N1C[C@@H]2N[C@H](C1)C2c1ccc(-c2ccccc2)cc1 (stereo partly specified) | 11
C[C@H](CO)N1C[C@H](C)[C@H](CN(C)C(=O)Nc2ccc3c(c2)OCO3)Oc2ccc(NC(=O)NC3CCCCC3)cc2C1=O | 5
O=C(C[C@H]1CC[C@@H]2[C@H](COC[C@@H](O)CN2Cc2cc(F)ccc2F)O1)NCc1ccccc1 | 18
Cc1cccc(S(=O)(=O)N2CCCCN3[C@H](CO)[C@H](c4ccc(-c5ccncc5)cc4)[C@H]3C2)c1 | -7
C/C=C/c1cccc(-c2nc(C(=O)NCc3ccc(OC)cc3)cc3c2[C@H](CCO)N([S@@](=O)C(C)(C)C)C3)c1 | 3
O=C(C[C@H]1C=C[C@@H](NC(=O)c2cccnc2)[C@@H](CO)O1)NCc1ccncn1 | 10
CN(C)C(=O)c1ccc(-c2ccc([C@H]3[C@@H](C#N)N(C(=O)C4CCOCC4)[C@H]3CO)cc2)cc1 | 0
C[C@H](CO)N1C[C@H](C)[C@@H](CN(C)Cc2cccc(C(F)(F)F)c2)OCc2ccccc2-c2ccccc2C1=O | -42*
O=C(C[C@H]1CC[C@@H](NS(=O)(=O)c2ccc(F)cc2)[C@@H](CO)O1)NC1CCCCC1 | 0
CCC(=O)N1[C@H](C(=O)N2CCCCC2)[C@@H](CO)[C@@H]2Cn3c(cccc3=O)[C@@H]21 | -1
COc1ccc(CN2CC3(CN(C(=O)c4ccccc4)C3)c3c([nH]c4cc(OC)ccc34)[C@@H]2CO)cc1 | -51*
CO[C@@H]1CN(C)C(=O)c2ccc(NS(C)(=O)=O)cc2OC[C@@H](C)N(Cc2ccccc2)C[C@@H]1C | 8
COc1ccc(S(=O)(=O)N2[C@@H]3CNC[C@H]2C3c2ccc(-c3ccccc3OC)cc2)cc1 (stereo partly specified) | 12
CCN1[C@@H]2c3ccc(-c4ccccc4F)c(=O)n3C[C@H]1[C@H](CO)[C@H]2C(=O)N1CCOCC1 | 3
O=C(C1CC1)N1CC2(C1)[C@@H](c1ccccc1)[C@@H](CO)N2Cc1ccccc1F | -2
OC[C@H]1[C@H](c2ccccc2)C2(CN(Cc3ccccc3F)C2)N1Cc1ccccc1F | -35*
O=S(=O)(c1ccccc1F)N1CC[C@@H]2[C@H](CO)Nc3ccc(-c4ccc(F)cc4)cc3[C@@H]21 | -9
COc1cccc(-c2ccc(C3[C@@H]4CN(C(=O)C5CCOCC5)C[C@H]3N4)cc2)c1 (stereo partly specified) | 13
Cc1ccc(S(=O)(=O)N2C[C@@H]3N[C@H](C2)C3c2ccc(-c3cccc(C#N)c3)cc2)cc1 (stereo partly specified) | -43*!
C/C=C/c1ccc([C@@H]2[C@@H](CO)N3CCCCN(S(=O)(=O)c4cccc(C)c4)C[C@H]23)cc1 | -17*
N#Cc1cccc(-c2ccc3c(c2)[C@@H]2[C@@H](CCN2S(=O)(=O)c2ccccc2)[C@@H](CO)N3)c1 | -4
